IL2 activator: activates IL-2 in a cell-based reporter assay. IL-2 activation reporter assay, cell-based qHTS; stimulated with anti-CD3/CD4/CD28 beads; in transgenic mouse T cells. activation, % (series mostly up to about 46 µM). 360,000 tested, 0.065% active. AID 652025; in the data active means activation above about 50%; inconclusive means mostly about 30% to 49%; further: 0% is about no effect
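Unstimulated transgenic mouse T cells, 750 per well, received compound and, after 60 minutes, anti-CD3/anti-CD4 bead plus anti-CD28 stimulation. EGFP and DsRed were quantified after 18 hours.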
BRCA1 expr up: BRCA1 expression activation; MCF7-BRCA1-FFLuc reporter, luminescence, 48 h; response scale: scaled: vehicle 0%, 10 µM genistein 100%; Potency, µM (titrated, usually from 46.1 µM), inactives show at the highest dose activation, most hits filed as activators; 380,000 tested, 1.1% active; AID 624202; further: potency means the concentration at half of the fitted maximal effect; nearly all actives have a fitted effect of over 80% in size
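Using MCF7 cells harboring a BRCA1 firefly luciferase reporter, plated 2 h before compound pinning, the screen measured luminescence after 48 h incubation. Responses were normalized to DMSO and 10 microM genistein, then fitted for concentration-effect.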
IDH1 R132H inh: blocks human mutant IDH1 R132H enzyme | AID 602179 | 390,000 tested, 0.093% active | IDH1-R132H enzyme, NADPH consumption, diaphorase/resazurin fluorescence | Potency, µM (top dose mostly 76.6 µM), without a hit: at the top dose activity change, negative = inhibition, hits mostly inhibitors | O75874; further: potency means the concentration at half of the fitted maximal effect; on the % scale 0 is the no-effect control and ±100 the full control effect; nearly all actives have a fitted effect of over 65% in size
Target sequence (O75874 whole entry R132H, stated change not applied): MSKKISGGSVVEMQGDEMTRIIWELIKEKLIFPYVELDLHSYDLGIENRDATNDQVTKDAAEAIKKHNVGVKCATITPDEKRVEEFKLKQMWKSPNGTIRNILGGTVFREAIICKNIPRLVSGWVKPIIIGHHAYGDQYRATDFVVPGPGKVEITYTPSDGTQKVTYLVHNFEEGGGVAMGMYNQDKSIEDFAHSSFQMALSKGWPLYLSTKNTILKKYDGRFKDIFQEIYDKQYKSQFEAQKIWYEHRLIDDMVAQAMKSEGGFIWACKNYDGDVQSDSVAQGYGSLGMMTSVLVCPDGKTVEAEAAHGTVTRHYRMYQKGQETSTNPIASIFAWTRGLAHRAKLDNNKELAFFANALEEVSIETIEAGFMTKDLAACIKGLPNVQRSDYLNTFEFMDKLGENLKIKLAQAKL
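IDH1-R132H (0.5 ug/mL dispensed) in pH 7.5 Tris buffer was preincubated 30 min with compound, then given a substrate mix of 0.016 mM NADPH and 2 mM alpha-KG for 80 min at room temperature; remaining NADPH was read by diaphorase/resazurin fluorescence.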
gsp antagonist: gsp mutant antagonism; gsp-mutant cells, cAMP HTRF, 30 min; Potency, µM (highest dose often 76.9 µM), without a hit: at the top dose activity change, negative = inhibition, most hits filed as inhibitors; 340,000 tested, 0.4% active; calls by dose curve; cell line not stated here;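 further: intracellular cAMP measured with PDE inhibitor Ro 20-1724 present during compound exposure; potency means the concentration at half of the fitted maximal effect; on the % scale 0 is the no-effect control and ±100 the full control effect; nearly all actives have a fitted effect of over 65% in size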
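Measurement of cellular cAMP by homogeneous time-resolved fluorescence following a 30 min compound exposure at 37C. The PDE inhibitor […] was present throughout; the assay buffer was DPBS with 0.05% BSA and 0.005% Tween 20.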
gsp agonist: gsp mutant agonism; gsp mutant cells, cAMP HTRF, 30 min; Potency, µM (doses to about 76.9 µM), for inactives: at the top dose activation (cAMP increase), hits mostly activators; 340,000 tested, 0.13% active; AID 624287; active means well fitted activation curve with a large enough effect; inconclusive means small, poorly fitted or top-dose-only effect, or another doubt; inactive means no such curve, though single readings can be large or run the other way; cell line not stated here;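 further: phosphodiesterase inhibitor Ro 20-1724 added with compounds to block cAMP breakdown; potency means the concentration at half of the fitted maximal effect; nearly all actives have a fitted effect of over 60% in size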
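Cells stably selected in G418 were plated at 2000/well, grown 16-24 hr, then given compounds in DMSO with the PDE inhibitor […] (300 uM solution added) for 30 min at 37C; cAMP was read by HTRF.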
Resorufin autofl: interferes with resorufin fluorescence in IDH1 counter-screen; shares compounds with IDH1 R132H inh; Resorufin detection reagent fluorescence interference, cell-free; inhibition of signal, % at 51.2 µM; 750 tested, under 10 active; AID 623980;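 further: 0% = wells with normal resorufin and full inhibition = wells lacking resorufin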
WT IDH1 inh: wild-type IDH1 (human) inhibition counterscreen | shares compounds with IDH1 R132H inh | Potency, µM (highest dose often 115 µM), for inactives: at the top dose activity change, negative = inhibition, hits mostly inhibitors | WT IDH1 enzyme, NADPH diaphorase/resazurin fluorescence | AID 623995 | 750 tested, 9% active;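 further: potency means the concentration at half of the fitted maximal effect; 0% = full WT IDH1 enzyme control and full inhibition = no enzyme wells; nearly all actives have a fitted effect of over 55% in size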
Target sequence (O75874 whole entry, looked up): as the sequence (O75874 whole entry R132H, stated change not applied) above, with H132R counted along it
IDH1 R132H conf: mutant IDH1 (human) inhibition, confirmed | shares compounds with IDH1 R132H inh | IDH1 R132H enzyme, NADPH diaphorase/resazurin fluorescence | Potency, µM (highest dose often 76.6 µM), inactives show at the top dose activity change, negative = inhibition, most hits filed as inhibitors | 750 tested, 83% active; further: potency means the concentration at half of the fitted maximal effect; nearly all actives have a fitted effect of over 50% in size
Starred values were filed as active, the others as inactive; i = inactive; ? = inconclusive; nt = not tested or not shown; [ ] = remark or other dose. Rows were chosen to be rich in hits. Some 1.5% of all compounds tested hit in one or more screens of this group. Unless noted, the call rests on the fitted dose curve; in most records, active means well fitted curve in the direction sought with a large enough effect; inconclusive means small, poorly fitted or top-dose-only effect, or another doubt; inactive means no such curve, though single readings can be large; an effect the other way counts as inactive or inconclusive.

SMILES	IL2 activator	BRCA1 expr up	IDH1 R132H inh	gsp antagonist	gsp agonist	Resorufin autofl	WT IDH1 inh	IDH1 R132H conf
Fc1cc(F)c2nc(N3CCCCC3)sc2c1	-1	13µM*	0%	?	16%	nt	nt	nt
Cc1ccc(CNC(=O)c2ccccc2NC(=O)c2nsc3ccccc23)cc1	nt	nt	-14%	nt	nt	nt	nt	nt
CCCC12CN3CC(CCC)(CN(C1)C3c1ccccc1)C2=O (configuration not stated)	nt	nt	18%	nt	nt	nt	nt	nt
O=C(CCl)N1CCN(S(=O)(=O)c2ccc3c(c2)CCC3)CC1	0	-93%	46µM*	-5%	26%	-6	-24%	28µM*
COc1cc(-c2nc3c(c(C)nn3-c3ccccc3)c3cc(OC)c(OC)cc23)ccc1O	-1	-88%	?	3%	24%	1	0%	10µM*
Cc1ccc(CNC(=O)c2ccc[nH]2)cc1	-3	9%	9%	-9%	13%[15.4 µM]	nt	nt	nt
Cc1ccc(CN2CCSc3ccc(C(=O)N4CCN(c5ncccn5)CC4)cc32)cc1	-2	-58%	?	?	2%	6	3%	16µM*
O=C(NNC(=S)Nc1ccc(Cl)cc1)c1ccccc1	0	82%	-12%	1%	-7%	nt	nt	nt
CCOc1ccc(C(=O)Nc2ccc3nc(SCC(=O)N(C)c4ccccc4)sc3c2)cc1	nt	nt	-5%	nt	nt	nt	nt	nt
COc1cc(C2c3c(-c4cc(C)ccc4O)n[nH]c3C(=O)N2CCCO)ccc1OCCC(C)C (configuration not stated)	nt	nt	40µM*	nt	nt	-1	-11%	25µM*
O=C(Nc1nc2ccccc2[nH]1)C1CCCC1	0	?	13%	0%	9%[15.4 µM]	nt	nt	nt
Cc1ccc(Sc2ccc(NC(=O)CCl)cc2)c(C)c1	0	-7%	52µM*	-8%	3%	3	?	45µM*
CC(C)c1nc(N2CCN(C(=O)c3ccccc3)CC2)c(C#N)c2c1COC(C)(C)C2	0	-59%	?	15%	19%	2	-10%	22µM*
CCOc1ccc(C2c3c(-c4ccccc4O)n[nH]c3C(=O)N2Cc2cccnc2)cc1OC (configuration not stated)	nt	nt	?	nt	nt	1	-12%	32µM*
CC(C)c1nc(N2CCN(C(=O)c3ccco3)CC2)c(C#N)c2c1COC(C)(C)C2	-1	-37%	21µM*	-11%	-10%	-9	-10%	20µM*
CC(C)c1nc2sc3c(NCc4ccccc4)ncnc3c2c2c1COC(C)(C)C2	0	-4%	2%	-7%	?	nt	nt	nt
CCCc1cc(N2CCN(C(=O)c3ccco3)CC2)n2c(nc3ccccc32)c1C#N	-2	-48%	?	4%	1%	-4	?	40µM*
CC(C)(C)NC(=O)CSc1nc2ccc(Nc3nc(N4CCOCC4)nc(N4CCOCC4)n3)cc2s1	-5	-47%	?	?	-23%	-2	-5%	20µM*
CC1(C)Oc2ccc3ccc(=O)oc3c2/C(=C/Nc2ccccn2)C1=O	-3	2%	29µM*	-14%	9%	-7	39%	11µM*
Cc1ccc(OCCN2CCOCC2)cc1C	-1	93%	10%	11%	17%[15.4 µM]	nt	nt	nt
COc1cc(C2c3c(-c4ccccc4O)n[nH]c3C(=O)N2Cc2ccncc2)cc(OC)c1OC (configuration not stated)	nt	nt	-14%	nt	nt	nt	nt	nt
COC(=O)[C@@]12CCCN1[C@H](c1ccc(-c3ccc4c(c3)OCO4)c(OC)c1)[C@H]1C(=O)N(C)C(=O)[C@H]12	0	2%	-6%	-9%	nt	nt	nt	nt
Cc1ccc(-c2cc(C(F)F)n3ncc(C(=O)N4CCCCC4c4cccnc4)c3n2)cc1 (configuration not stated)	-1	-69%	?	-2%	-10%[15.4 µM]	-5	6%	35µM*
CC(=O)C1=C(c2cccc([N+](=O)[O-])c2)N(C(C)=O)n2c(C)nnc2S1	-4	-22%	21µM*	?	-16%	-9	i	3.2µM*
COc1ccc(Cn2ccc3nc(C)c(C(=O)Nc4ccc(OC(F)(F)F)cc4)cc3c2=O)cc1	nt	nt	-13%	nt	nt	nt	nt	nt
SMILES	IL2 activator	BRCA1 expr up	IDH1 R132H inh	gsp antagonist	gsp agonist	Resorufin autofl	WT IDH1 inh	IDH1 R132H conf
COc1cc2c(c3oc(-c4ccccc4)cc(=O)c13)C=CC(C)(C)O2	0	-28%	40µM*	-13%	nt	-11	28µM*	22µM*
NNC(=O)CN1C(c2ccc(Cl)cc2)=Nc2ccc(Br)cc2C1c1ccccc1 (configuration not stated)	1	2%	?	11%	6%	-13	?	-13%
C=CCN1C(=O)[C@@H]2Cc3c([nH]c4ccccc34)C(c3ccc(O)cc3)N2C1=S (some centres not stated)	8	-63%	-6%	-18%	?	nt	nt	nt
Cc1nnc(NC(=O)c2c(-c3ccccc3)noc2C)s1	0	-2%	9%	-10%	-29%	nt	nt	nt
CCC(C)(C)NC(=O)C(c1ccc(C)cc1)N(Cc1ccco1)C(=O)Cn1nnc2ccccc21 (configuration not stated)	0	-11%	-14%	1%	-39%	nt	nt	nt
COc1ccc(-n2c(-c3cccc(F)c3)nc3c(cnn3-c3ccc(C)cc3)c2=O)cc1	nt	17%	-6%	nt	nt	nt	nt	nt
Cc1nc2nc(C)c(CCC(=O)NCc3ccccc3)c(C)n2n1	nt	19%	12%	nt	nt	nt	nt	nt

From PubChem
